# Test results from the supplement of paper PMC11219838.
# Unmarked numbers belong to inactive results.
# Test system: Caenorhabditis elegans L1 (N2)
# Assay: survival and reproduction score of C. elegans L1 (0: 0-10 living worms, 1: 11-20, 2: 21-50, 3: >50, 4: overgrown) (score 0-4); higher = more worms, less nematicidal, active = 1 or less; extreme values may be limits of the assay
# Conditions: 60 µM; 6 days; temperature: 20 °C
# Method in brief: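 After compound was pinned to 60 µM final (0.6% v/v DMSO) into wells with roughly 20 synchronized C. elegans N2 L1s and E. coli HB101 in liquid NGM, the sealed 96-well plates were shaken at 200 rpm for 6 days at 20 °C. Under a dissection microscope, survival and reproduction were graded ordinally by living worms per well. A grade of 0 stood for 0–10 worms and 4 for overgrown, starved wells; two biological replicates were averaged.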
row,Compound,survival and reproduction score
1,Cc1cc(C)cc(NC(=O)CSc2nnc(-c3ccccc3)o2)c1,4
2,Cc1ccccc1-c1nc(-c2ccc3c(c2)OCO3)no1,2.5
3,Cc1ccc(NC(=O)CSc2nnc(-c3ccccc3)o2)c(C)c1,4
4,Clc1ccccc1-c1nc(-c2ccc3c(c2)OCO3)no1,4
5,CC(=O)Nc1ccc(NC(=O)c2ccccc2-c2nc(-c3ccccc3Cl)no2)cc1,4
6,Clc1ccc(OCc2nc(-c3cccs3)no2)cc1,2.5
7,Cc1cccc(-c2noc(-c3ccccc3Cl)n2)c1,4
8,CCCCSc1nnc(-c2ccc(Br)cc2)o1,0 (active)
9,CCC(=O)Nc1ccccc1-c1nc(-c2cccnc2)no1,4
10,CCC(=O)Nc1ccccc1-c1nc(-c2ccccn2)no1,4
11,Cc1ccc(-c2nc(-c3cccc(C(F)(F)F)c3)no2)cc1,3.5
12,COc1cccc(NC(=O)c2ccccc2-c2nc(-c3ccc(F)cc3)no2)c1,4
13,C=CCSc1nnc(-c2ccc(Br)cc2)o1,0 (active)
14,Cc1cccc(-c2noc(-c3ccccc3Br)n2)c1,3.5
15,COc1ccc(Cl)cc1-c1noc(-c2ccccc2C)n1,4
16,O=C(CSc1nnc(-c2ccccc2)o1)Nc1cccc(C(F)(F)F)c1,4
17,COc1ccccc1-c1nnc(SCc2ccccc2C)o1,4
18,COc1ccc(-c2nnc(SCc3ccccc3C)o2)cc1,4
19,Clc1ccccc1-c1noc(-c2cccnc2)n1,4
